Compound activity as filed in PubChem.
PRMT1 FP inh – PRMT1 methyltransferase inhibitors, primary screen, biochemical, fluorescence polarization. recombinant PRMT1, activity-based probe fluorescence polarization. inhibition, % at 2.79 µM. 1.3% of 370,000 active. AID 652257, 2013;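 active = inhibition above about 21% made by adding two undisclosed values, limit read from the data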
Target sequence (Q99873 whole entry, looked up): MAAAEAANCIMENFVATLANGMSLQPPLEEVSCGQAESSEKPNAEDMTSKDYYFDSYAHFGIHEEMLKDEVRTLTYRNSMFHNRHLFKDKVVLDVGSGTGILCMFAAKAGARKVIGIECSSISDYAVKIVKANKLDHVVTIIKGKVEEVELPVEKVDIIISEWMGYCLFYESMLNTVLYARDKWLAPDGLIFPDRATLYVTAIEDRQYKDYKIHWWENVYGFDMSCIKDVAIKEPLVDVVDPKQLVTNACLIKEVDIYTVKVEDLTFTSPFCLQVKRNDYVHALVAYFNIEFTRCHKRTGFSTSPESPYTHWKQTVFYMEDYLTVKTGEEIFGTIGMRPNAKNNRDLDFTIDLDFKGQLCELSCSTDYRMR
LANA-H2B inh – blockers of LANA interaction with H2A/H2B – biochemical, FP readout, HTS, primary screen; cell-free LANA-H2A/H2B peptide, fluorescence polarization; inhibition, % (test concentration not listed); 0.6% of 320,000 active; in the data active = inhibition mostly above about 10%, no sharp cut-off; inactive = mostly below about 6.7%
ALR H2O2 inh – inhibitors of human ALR sulfhydryl oxidase, primary screen, biochemical, H2O2 detection, HRP-luminol luminescence, single point; FAD-linked sulfhydryl oxidase ALR (Homo sapiens), P55789; purified ALR, DTT oxidation; inhibition, % (no concentration beside the values); 3.8% of 290,000 active; AID 485317, 2010;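 active = mean replicate inhibition above about 79%, with every replicate also reaching it, limit read from the data; inconclusive = only one of the two criteria met; inactive = mean below limit and not every replicate reaching it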
Target sequence (P55789 whole entry, looked up): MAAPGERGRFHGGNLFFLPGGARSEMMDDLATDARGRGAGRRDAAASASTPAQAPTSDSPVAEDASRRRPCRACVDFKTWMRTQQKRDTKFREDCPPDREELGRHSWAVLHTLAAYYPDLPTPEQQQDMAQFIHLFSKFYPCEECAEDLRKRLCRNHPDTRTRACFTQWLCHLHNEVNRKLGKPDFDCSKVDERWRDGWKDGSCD
ABHD5-PLIN5 inh – ABHD5-PLIN5 interaction inhibitors, primary screen, cell lysate, split luciferase complementation, luminescence | Perilipin-5 (Homo sapiens) + 1-acylglycerol-3-phosphate O-acyltransferase ABHD5 (Homo … | Split G. princeps luciferase complementation, 4 h | inhibition, % at 4 µM | 0.78% of 360,000 active | AID 602281, 2012;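 active = inhibition above the mean inhibition across every tested compound plus 3 SD, cut at about 22% in these data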
Rtt109 Vps75 – inhibitors of C. albicans Rtt109/Vps75 HAT, primary screen, biochemical, ThioGlo CoA-SH fluorescence, plate reader | Histone acetyltransferase RTT109 (Candida albicans (strain SC5314 / ATCC MYA-2876)), … | purified Rtt109/Vps75, 4 h | inhibition, % at 34.9 µM | 0.16% of 330,000 active;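 active = inhibition of at least 50% in every replicate; inconclusive = best replicate reaches 50% inhibition but some replicates fall short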
rCAG RNA binder – binders of r(CAG) RNA repeats, primary screen, biochemical, fluorescence; r(CAG) RNA repeat, TO-PRO-1 dye displacement fluorescence; inhibition, % at 3 µM; 1.3% of 370,000 active;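 active = inhibition above the plate cutoff, the mean of all test compounds on that plate plus 3 SD, cut at about 35% in these data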;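 note: higher means more dye released from RNA so lower well fluorescence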
PRMT1 inh conf – PRMT1 methyltransferase inhibitors, confirmation, biochemical, fluorescence polarization, triplicate; shares compounds with PRMT1 FP inh; recombinant His-PRMT1, activity-based probe fluorescence polarization; inhibition, % at 2.79 µM; 42% of 3,300 active;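 active = mean inhibition across replicates above the hit cutoff derived for the earlier primary screen, cut at about 22% in these data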
A number is an active result; . = inactive; ? = inconclusive; / = no result shown. Hits are enriched below; roughly 5.9% of the tested compounds scored in any of these assays.

SMILES	PRMT1 FP inh	LANA-H2B inh	ALR H2O2 inh	ABHD5-PLIN5 inh	Rtt109 Vps75	rCAG RNA binder	PRMT1 inh conf
O=C(CSc1nc2ccccc2s1)N1c2ccccc2Sc2ccccc21	.	.	.	.	.	.	/
CCCC(C(=O)Nc1cc(S(=O)(=O)N2CCOCC2)ccc1OC)c1ccccc1 (stereo not drawn)	.	.	.	.	.	.	/
O=C(CSc1ncnc2ccccc12)N1CCCC1	.	.	.	.	.	.	/
O=C(c1ccco1)N1CCN(C(=O)c2ccc(-c3ccc([N+](=O)[O-])cc3)o2)CC1	30	.	.	.	.	.	27
O=C(C[n+]1cccc(C(=O)Nc2ccccc2)c1)c1ccccc1	.	/	/	.	/	.	/
COc1ccccc1NC(=S)NCc1cccnc1	.	.	.	.	.	.	/
CC(C)n1cc(/C=N/Nc2ccc(C(=O)O)cc2)c2ccccc21	25.6	.	99.5	.	.	.	.
COc1ccc(CN2C(=O)C(CC(=O)NCC3CCCCC3)CC(C(=O)N(C)C)=C2C)cc1 (stereo not drawn)	.	/	/	.	/	.	/
O=C(Sc1cccc2cccnc12)c1ccc(F)cc1	27	/	/	/	/	.	27
COc1cc(OC)cc(C(=O)NCC(=O)N2CCN(c3ccc(O)cc3)CC2)c1	25	.	.	.	.	.	.
O=c1[nH]c2ccc(S(=O)(=O)N3CCCCC3)cc2[nH]1	.	.	.	.	.	.	/
CC(C)n1nnnc1C1c2ccccc2OCC(=O)N1Cc1cccc(C(F)(F)F)c1 (stereo not drawn)	.	/	/	/	/	.	/
CN(C)c1ccc(NC(=O)CSc2nnc(-c3ccco3)c(-c3ccco3)n2)cc1	.	.	/	.	.	.	/
COc1ccc(Nc2nc(CN3CCOCC3)nc3sc4c(c23)CCC(C)C4)cc1OC (stereo not drawn)	/	.	.	/	/	/	/
O=C(c1ccccc1Cl)N1CCSCCS1(=O)=O	.	/	/	/	/	.	/
CCN(CC)CCSc1nc2c([nH]1)c(=S)n(C)c(=O)n2C	42	/	/	.	.	.	.
O=S(=O)(Nc1cccc(-c2cn3c(n2)SCC3)c1)c1ccccc1	.	.	.	.	.	.	/
COc1ccc(-c2nc(CS(=O)(=O)CC(=O)NC3CCCCC3C)c(C)o2)cc1 (stereo not drawn)	.	.	.	.	.	.	/
Cc1ccc(C)c(CC(=O)N2CCCC(c3cc(C(=O)NCc4cccnc4)no3)C2)c1 (stereo not drawn)	.	/	/	.	/	.	/
N#Cc1cccc(-c2csc(C(O)c3ccc(F)cc3)n2)c1 (stereo not drawn)	.	/	/	.	/	.	/
N#Cc1c2c(c(-c3ccco3)[nH]c1=O)CCCC2	46	.	.	.	/	.	.
COc1ccc(C(C(=O)Nc2ccc(F)cc2)N2CCN(c3cccc(C(F)(F)F)n3)CC2)cc1 (stereo not drawn)	.	/	/	.	/	.	/
CCN(CC)c1ccc(N)cc1S(=O)(=O)Nc1ccccc1OC	45.7	.	.	.	.	.	.
CC(=O)Nc1ccc(SCC(=O)c2cc(C)n(C)c2C)cc1	36	.	99	.	.	.	.
O=C(NCC1CCN(C(=O)C(=O)c2cccs2)CC1)c1ccc2c(c1)CCO2	.	/	/	/	/	.	/
SMILES	PRMT1 FP inh	LANA-H2B inh	ALR H2O2 inh	ABHD5-PLIN5 inh	Rtt109 Vps75	rCAG RNA binder	PRMT1 inh conf
O=[N+]([O-])c1cnc2ccccc2c1Sc1ccccc1	73	/	/	/	/	/	71
O=C(OCCN1C(=O)c2cccc3c(N4CCOCC4)ccc(c23)C1=O)c1ccc(Cl)cc1	29	12	.	.	.	.	.
O=C1C=C(C2CCCCC2)C(=O)c2ccccc21	31	/	/	.	.	.	.
O=C(CCSc1ccc(Br)cc1)c1ccc(O)cc1	31	.	/	.	.	.	.
Cc1cc(C)cc(N=C2NC(=O)/C(=C/c3cccs3)S2)c1	.	.	.	.	.	.	/
CCOc1ccc(N2C(=O)CC(NC3CCCCNC3=O)C2=O)cc1 (stereo not drawn)	44	.	.	.	.	.	.
COc1ccc(NC(=O)CCC(=O)N/N=C/c2ccc([N+](=O)[O-])s2)cc1	.	.	.	.	.	.	/
O=[N+]([O-])c1cc(-c2csc(NC(CO)c3nc4ccccc4n3CCOCCO)n2)ccc1Cl (stereo not drawn)	37	.	.	.	.	.	.
O=C1C=CC(=O)N1c1ccc(O)cc1	90	.	.	.	.	.	92
COCCCNC(=S)N/N=C/c1ccc(OC)cc1	29.2	.	.	.	.	.	.
C=CCn1c(SC(F)F)nc2scc(-c3ccco3)c2c1=O	64	.	.	.	.	.	.
Cc1[nH]c2ccc(-c3n[nH]c(=S)n3-c3ccc(Br)cc3)cc2c1C	26	.	.	.	.	.	.
Cc1ccccc1C(=O)NNc1ccc(-c2csnn2)cc1	27	.	/	.	.	.	.
CCOc1ccccc1C(=O)N1CCC(Oc2cccnc2)CC1	.	/	/	/	/	.	/
CC(=O)NC1C(=O)N=C(SCC(=O)Nc2cccc(Cl)c2)NC1=O (stereo not drawn)	39	.	99	.	.	.	.
C1CSC2(N1)C1CC3CC(C1)CC2C3 (stereo not drawn)	51	.	.	.	.	.	35
Cc1ccc2nc(N(CCCN(C)C)C(=O)c3ccc4ncsc4c3)sc2c1	28	.	.	.	?	.	.
CCOC(=O)c1cc(CC)sc1N1C(=O)CC(Sc2ccccc2C(=O)O)C1=O (stereo not drawn)	54	.	.	.	.	.	56
COc1cccc(-n2c(-c3ccc4[nH]c(C)c(C)c4c3)n[nH]c2=S)c1	26	.	/	.	.	.	.
O=C(CSc1nnc(-c2cccs2)n1Cc1ccco1)Nc1ccc(Oc2ccccc2)cc1	.	/	/	/	/	.	/
CC[C@H](CCCc1ccccc1OC)CCS(=O)(=O)N(C)C	.	/	/	/	/	.	/
Cc1ccc(-c2nn(-c3ccccc3)cc2/C=C/C(=O)O)o1	31	.	.	.	.	.	.
CC(=O)Nc1ccc(SCC(=O)N(C)CC(=O)Nc2ccccc2Cl)cc1	58	.	98	.	.	.	61
Cc1ccccc1/C=N/N1C(=O)CSC1=S	.	.	.	.	.	.	/
